Measured values from PubChem BioAssay.
Activity calls are given as the source filed them. Unless noted, how the calls were made is not given here.

Experiments:
[1] = resazurin metabolic signal in HepG2 cells – cell-based, resazurin fluorescence, 24 h, PK04 Diversity Set, profiling panel (AID 1172); settings: HepG2 viability, higher = more signal; further: test concentration not given here
[2] = budding yeast growth changes without added modifier – OD600, strain BY4716, 24 h, basal condition, primary screen (AID 1173); settings: S. cerevisiae BY4716 growth, OD600, 24 h; higher = more signal, called active from +8 up or from −8 down
[3] = viability profiling in MM1S myeloma cells – cell-based, resazurin fluorescence, basal, 24 h, PK04 Diversity Set, profiling panel (AID 1174); settings: higher = more signal, called active from +8 up or from −8 down;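 further: MM1S multiple myeloma cell line; test concentration not given here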
[4] = biological target: Dihydroorotate dehydrogenase (quinone), mitochondrial (Plasmodium falciparum (isolate 3D7)) (UniProt Q08210); assay: inhibition of P. falciparum DHODH – biochemical, C-terminal His tag, absorbance 600 nm, primary screen (AID 1175); settings: PfDHODH enzyme, DCIP absorbance 600 nm; higher = more signal, called active from +8 up or from −8 down;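 further: recombinant parasite enzyme with a five histidine tag at its C terminus; test concentration not given here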
[5] = inhibition of PAO1 biofilm formation – strain PAO1, LB-PBS medium, absorbance 600 nm, primary screen (AID 1176); further: test concentration not given here; settings: P. aeruginosa PAO1 growth/biofilm, A600, 12 h; higher = more signal
[6] = growth modulation of vineyard yeast isolate – strain RM11-1a, OD600, basal, 24 h, primary screen (AID 1177);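 further: cultures grown under basal conditions with no added stressor; test concentration not given here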; settings: S. cerevisiae RM11-1a growth, OD600, 24 h; higher = more signal, called active from +8 up or from −8 down
[7] = growth of efflux-deficient E. coli DRC39 – strain DRC39, OD650, 24 h, E. coli filamentation inducers, primary screen (AID 1178);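 further: growth measured as culture turbidity by optical density at 650 nm; test concentration not given here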; settings: E. coli DRC39 acrAB, higher = more signal, called active from +8 up or from −8 down
[8] = growth of efflux-deficient E. coli DRC39 – strain DRC39, OD650, 48 h, E. coli filamentation inducers, primary screen (AID 1179);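 further: screen aims at cell division blockers that make cells filament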; settings: E. coli DRC39 delta-acrAB growth, higher = more signal, called active from +8 up or from −8 down
[9] = viability profiling in RPMI8226 myeloma cells – cell-based, resazurin fluorescence, basal, 24 h, PK04 Diversity Set, profiling panel (AID 1180); settings: higher = more signal;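 further: RPMI8826 multiple myeloma cell line at 5000 cells per well; test concentration not given here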
[10] = biological target: E3 ubiquitin-protein ligase XIAP (Homo sapiens) (UniProt P98170); assay: small molecules binding XIAP protein – biophysical, small-molecule microarray, fluorescence 635 nm, primary screen (AID 1181); settings: higher = more signal;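 further: score merges 667 nm emission and signal to noise over triplicate slides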
Chain of E3 ubiquitin-protein ligase XIAP (Homo sapiens) (P98170 whole entry, looked up): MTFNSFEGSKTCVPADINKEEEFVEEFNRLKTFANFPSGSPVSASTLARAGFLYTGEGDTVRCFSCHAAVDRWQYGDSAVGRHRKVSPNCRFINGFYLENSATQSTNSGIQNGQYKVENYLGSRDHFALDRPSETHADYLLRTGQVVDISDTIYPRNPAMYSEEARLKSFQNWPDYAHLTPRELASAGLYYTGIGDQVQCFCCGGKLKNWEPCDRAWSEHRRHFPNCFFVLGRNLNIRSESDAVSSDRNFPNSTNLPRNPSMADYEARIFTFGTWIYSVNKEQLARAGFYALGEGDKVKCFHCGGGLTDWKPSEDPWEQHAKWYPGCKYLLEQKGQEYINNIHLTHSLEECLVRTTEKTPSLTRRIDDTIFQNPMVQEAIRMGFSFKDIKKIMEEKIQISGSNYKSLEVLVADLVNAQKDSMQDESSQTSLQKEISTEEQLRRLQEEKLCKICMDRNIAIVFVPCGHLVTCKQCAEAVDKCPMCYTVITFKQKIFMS

Chain of Dihydroorotate dehydrogenase (quinone), mitochondrial (Plasmodium falciparum (isolate 3D7)) (Q08210 whole entry, looked up): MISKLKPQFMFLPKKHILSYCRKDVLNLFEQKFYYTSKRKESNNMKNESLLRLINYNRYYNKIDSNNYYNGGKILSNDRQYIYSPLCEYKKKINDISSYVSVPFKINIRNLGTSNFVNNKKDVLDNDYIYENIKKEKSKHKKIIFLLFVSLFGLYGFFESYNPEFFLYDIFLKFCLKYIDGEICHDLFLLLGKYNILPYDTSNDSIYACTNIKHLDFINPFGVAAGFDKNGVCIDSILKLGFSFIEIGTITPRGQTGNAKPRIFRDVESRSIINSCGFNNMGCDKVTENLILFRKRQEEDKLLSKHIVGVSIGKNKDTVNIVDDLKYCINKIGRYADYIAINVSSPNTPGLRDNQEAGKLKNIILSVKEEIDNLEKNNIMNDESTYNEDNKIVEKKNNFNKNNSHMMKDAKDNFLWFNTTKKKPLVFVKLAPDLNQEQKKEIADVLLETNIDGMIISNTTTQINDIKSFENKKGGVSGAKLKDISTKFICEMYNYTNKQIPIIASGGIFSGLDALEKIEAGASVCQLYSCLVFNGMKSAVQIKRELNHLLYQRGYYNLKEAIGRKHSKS

SMILES	z-score [1]	z-score [2]	z-score [3]	composite z-score [4]	z-score [5]	z-score [6]	z-score [7]	z-score [8]	z-score [9]	composite z-score [10]
CCN1C(=O)[C@H]2[C@H]3[C@H](O)[C@H](O)CC(=NOCC[C@@H]4C=C[C@H](OC(C)=O)[C@@H](COC(C)=O)O4)[C@@H]3CC[C@H]2C1=O	-1.02	0.508 (inactive)	-1.85 (inactive)	-0.666 (inactive)	1.22 (inactive)	-0.183 (inactive)	0.178 (inactive)	-0.0655 (inactive)	-1.05	0.134
Cc1cc2c(nc1C)CCCCN2CC(O)CN1CCCc2nc(-c3ccc(Br)cc3)ccc21 (stereo not given)	-0.225	-0.849 (inactive)	-1.51 (inactive)	0.667 (inactive)	0.38 (inactive)	0.919 (inactive)	0.608 (inactive)	0.348 (inactive)	-1.48	0.131
OC[C@H]1O[C@H](C#Cc2ccccc2)C=C[C@@H]1O	-0.0313	-2.6 (inactive)	-0.323 (inactive)	-0.249 (inactive)	0.298 (inactive)	-0.353 (inactive)	0.953 (inactive)	0.626 (inactive)	0.226	-0.184
CCN1C(=O)[C@H]2[C@H]3[C@H](O)[C@H](O)CC(=NO[C@@H]4O[C@H](CO)[C@@H](O)[C@H](O)[C@H]4O)[C@H]3CC[C@H]2C1=O	-0.171	-0.305 (inactive)	0.298 (inactive)	-0.707 (inactive)	0.519 (inactive)	-0.782 (inactive)	-0.18 (inactive)	-0.446 (inactive)	0.064	-0.11
CCN1C(C)=C(C(=O)OC)[C@@H](c2ccccc2)N2C(=O)[C@](O)(C(=O)OC)CC(C(C)=O)=C12	-0.0348	-1.38 (inactive)	0.136 (inactive)	-1.27 (inactive)	-0.242 (inactive)	-0.695 (inactive)	0.538 (inactive)	0.866 (inactive)	-0.11	0.0264
CCN1C(=O)[C@H]2[C@H]3[C@H](O)[C@H](O)CC(=NOC(C)CN4CCCc5nc(C)c(C)cc54)[C@@H]3CC[C@H]2C1=O (stereo not given in full)	-1.01	-0.0189 (inactive)	-2 (inactive)	0.988 (inactive)	-0.112 (inactive)	0.49 (inactive)	0.836 (inactive)	0.583 (inactive)	-2.01	0.109
CCN1C(=O)[C@H]2[C@H]3[C@H](O)[C@H](O)CC(=NO[C@@H]4O[C@H](COC(C)=O)[C@@H](OC(C)=O)[C@H](OC(C)=O)[C@H]4OC(C)=O)[C@@H]3CC[C@H]2C1=O	-1.15	0.902 (inactive)	-0.974 (inactive)	-0.0673 (inactive)	-0.136 (inactive)	0.164 (inactive)	1.22 (inactive)	1.44 (inactive)	-1.03	1.92
COC(=O)[C@H](C)NC(=O)CCC1CC(OC(=O)NCc2ccc3c(c2)OCO3)CC2(CCCC(COC(=O)NCCC(C)C)O2)O1 (stereo not given in full)	0.506	-0.43 (inactive)	-0.274 (inactive)	-0.558 (inactive)	-0.294 (inactive)	-0.774 (inactive)	0.909 (inactive)	-0.804 (inactive)	0.0961	0.0245
CCN1C(=O)[C@H]2[C@H]3[C@H](O)[C@H](O)CC(=NO[C@@H](C)c4cc(-c5c(C)cc(C)cc5C)no4)[C@@H]3CC[C@H]2C1=O	0.0416	-2.13 (inactive)	-0.69 (inactive)	-0.126 (inactive)	0.0646 (inactive)	0.0564 (inactive)	0.767 (inactive)	0.596 (inactive)	-0.835	-0.102
COC(=O)[C@H](C)NC(=O)CCC1CC(OC(=O)NCCc2ccc(F)cc2)CC2(CCCC(COC(=O)NCC3CCCCC3)O2)O1 (stereo not given in full)	0.427	-0.491 (inactive)	1.05 (inactive)	-2.53 (inactive)	-0.919 (inactive)	0.363 (inactive)	-0.603 (inactive)	-0.741 (inactive)	0.13	0.514
C#CCCCON=C1C[C@@H](O)[C@@H](O)[C@@H]2[C@@H]3C(=O)N(C[C@@H]4CCCO4)C(=O)[C@@H]3CC[C@H]12	-0.344	0.767 (inactive)	-0.448 (inactive)	0.347 (inactive)	0.0001 (inactive)	0.364 (inactive)	-0.145 (inactive)	0.212 (inactive)	-0.179	-0.122
COCOc1ccc(Br)cc1C(=O)C=Cc1ccc2c(c1)OCO2	-2.37	-3.33 (inactive)	-3.86 (inactive)	-1.1 (inactive)	1.01 (inactive)	0.616 (inactive)	0.725 (inactive)	0.253 (inactive)	-3.36	-0.0076
COC(=O)[C@@H]1CC[C@H](C)[C@@H](c2ccc(C)cc2)N1C(=O)c1ccc(C=NOC[C@H]2O[C@H](c3ccccc3)C=C[C@@H]2Oc2ccc(OC)cc2)cc1	0.158	0.856 (inactive)	-0.0983 (inactive)	0.13 (inactive)	0.0282 (inactive)	0.386 (inactive)	-0.469 (inactive)	-0.499 (inactive)	0.539	-0.0773
CCN1C(=O)[C@H]2[C@H]3[C@H](O)[C@H](O)CC(=NNC(=O)OCc4ccccc4)[C@H]3CC[C@H]2C1=O	-0.0019	-0.277 (inactive)	-0.193 (inactive)	-0.052 (inactive)	0.814 (inactive)	-0.727 (inactive)	-0.47 (inactive)	-1.79 (inactive)	-0.163	-0.102
COC(=O)[C@@H]1CC[C@H](C)[C@@H](c2ccc(Br)cc2)N1	0.138	0.86 (inactive)	0.176 (inactive)	0.496 (inactive)	0.119 (inactive)	1.27 (inactive)	0.45 (inactive)	-0.836 (inactive)	0.279	1.27
COC(=O)CC=C[C@@H](C)[C@@H](C=NOC(C)CN1CCCc2nc(C)c(C)cc21)NS(=O)(=O)c1ccc(C)cc1 (stereo not given in full)	-0.566	0.21 (inactive)	-0.47 (inactive)	0.899 (inactive)	0.253 (inactive)	0.253 (inactive)	0.157 (inactive)	-0.0007 (inactive)	-1.32	0.222
COC(=O)[C@H](C)NC(=O)CCC1CC(OC(=O)NCc2ccc3c(c2)OCO3)CC2(CCCC(COC(=O)NCCc3ccc(Cl)cc3)O2)O1 (stereo not given in full)	0.388	0.515 (inactive)	-0.682 (inactive)	0.0925 (inactive)	-0.965 (inactive)	0.88 (inactive)	0.616 (inactive)	-0.729 (inactive)	0.0968	-0.0559
COC(OC)[C@@H](C)[C@H](OC)[C@@H](C)[C@H](OC)c1ccccc1	-0.634	-1.31 (inactive)	-2.8 (inactive)	-2.36 (inactive)	0.912 (inactive)	-1.02 (inactive)	0.366 (inactive)	-0.0254 (inactive)	-0.466	-0.138
CCCCOC(OCCCC)C(O)CSc1ccc2ccccc2c1 (stereo not given)	-0.879	-2.07 (inactive)	-1.99 (inactive)	-0.161 (inactive)	0.344 (inactive)	0.363 (inactive)	0.872 (inactive)	1.01 (inactive)	-1.37	0.0506
CCN1C(=O)[C@H]2[C@H]3[C@H](O)[C@H](O)CC(=NOCC=C(C)CCC=C(C)C)[C@@H]3CC[C@H]2C1=O	-0.623	-6.59 (inactive)	-0.719 (inactive)	-1.16 (inactive)	-0.446 (inactive)	-0.29 (inactive)	0.42 (inactive)	-0.731 (inactive)	-0.517	0.155
CO[C@@H]1COC(=O)[C@@H]2CCCN2C(=O)[C@@H](C)COC(=O)CCC[C@H]1C	-0.668	-0.482 (inactive)	-0.27 (inactive)	-1.47 (inactive)	-0.197 (inactive)	-2.66 (inactive)	-0.0549 (inactive)	-0.0609 (inactive)	-0.304	0.134
CC(CCN1CCCc2nc(C)c(C)cc21)=NOC[C@@H](C)[C@H](OCc1ccccc1)C(C)C	-0.135	-3.26 (inactive)	0.0518 (inactive)	-2.07 (inactive)	-0.0417 (inactive)	-1.86 (inactive)	-0.787 (inactive)	0.262 (inactive)	-0.0093	0.0153
O=C1[C@H]2[C@H]3[C@H](O)[C@H](O)CC(=NOC[C@@H](O)COCc4ccco4)[C@@H]3CC[C@H]2C(=O)N1c1cccc(Oc2ccccc2)c1	0.928	-0.378 (inactive)	0.25 (inactive)	0.295 (inactive)	-0.389 (inactive)	-1 (inactive)	-0.25 (inactive)	-1.28 (inactive)	0.0789	0.1
CO[C@H]1COC(=O)CCC[C@H](C)[C@@H](OC)COC(=O)CC=C[C@@H]1C	0.367	-0.721 (inactive)	-1.18 (inactive)	-1.58 (inactive)	-0.339 (inactive)	-1.02 (inactive)	0.42 (inactive)	0.0526 (inactive)	1.07	0.0029
CC(=O)OC[C@H]1O[C@H](CC=NOCC[C@@H]2C=C[C@H](OC(C)=O)[C@@H](COC(C)=O)O2)C=C[C@@H]1OC(C)=O	0.149	0.0167 (inactive)	0.0092 (inactive)	-0.0986 (inactive)	0.229 (inactive)	0.0282 (inactive)	0.847 (inactive)	0.66 (inactive)	0.117	0.287
O=C1[C@H]2[C@H]3[C@H](O)[C@H](O)CC(=NOCc4ccccc4)[C@H]3CC[C@H]2C(=O)N1C1CCCCC1	-0.483	-0.149 (inactive)	-0.99 (inactive)	0.0894 (inactive)	0.377 (inactive)	-0.373 (inactive)	-0.157 (inactive)	-0.414 (inactive)	-1.83	0.237
